# ELG1 genotoxic = inducers of genotoxicity in HEK293T ELG1-luciferase cells; 330,000 tested, 1.3% active; Potency, µM (doses to about 46 µM), for the others: top-dose activity change, positive = activation, actives largely listed as activators; HEK293T ELG1-luciferase reporter, luminescence, 16 h; further: % of control where 0% means no effect; nearly all actives have a fitted effect of over 60% in size
#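 DMSO vehicle served as control against compound-treated ELG1-luciferase HEK293T cells; exposure lasted 16 hr at 37 °C and 5% CO2, followed by ONE-Glo luminescence detection after 30 min.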
# NPC1 prom act = activators of NPC1 promoter. Huh7 NPC1 promoter luciferase reporter, 24 h. Potency, µM (titrated, usually from 9.22 µM), without a hit: at the top dose activation, most hits filed as activators. 320,000 tested, 2.4% active; further: % of control where 0% means no effect; nearly all actives have a fitted effect of over 60% in size
#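 Compounds in DMSO were transferred onto Huh7 NPC1-luciferase reporter cells pre-incubated 2 h; after 24 h at 37 °C, Amplite reagent was dispensed and luminescence recorded 10 min later.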
# Rab9 promoter act = activators of Rab9 promoter. Huh7 Rab9 promoter-luciferase reporter, luminescence, 24 h. Potency, µM (series often up to 9.22 µM), for the others: top-dose activation, negative = inhibition, hits mostly activators. 320,000 tested, 2.8% active. AID 485297; further: % of control where 0% means no effect; nearly all actives have a fitted effect of over 60% in size
#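 Cell-based reporter: Huh7 stable for Rab9 promoter-driven luciferase, plated in reduced-serum medium with 10% FBS at 1500 cells/well, compound-treated 24 h at 37 °C, luminescence read after 10 min reagent.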
# FLuc counter = counter-screen for miR-21 project: firefly luciferase inhibitors or activators | purified FLuc, Km substrates, luminescence inhibition | Potency, µM (doses to about 57.5 µM), inactives show at the highest dose activity change, negative = inhibition, usual class: inhibitors | P08659 | 360,000 tested, 6.9% active;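 further: plate controls were vehicle for no effect and reference inhibitor for full effect; nearly all actives have a fitted effect of over 55% in size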
# Target sequence (P08659 whole entry, looked up): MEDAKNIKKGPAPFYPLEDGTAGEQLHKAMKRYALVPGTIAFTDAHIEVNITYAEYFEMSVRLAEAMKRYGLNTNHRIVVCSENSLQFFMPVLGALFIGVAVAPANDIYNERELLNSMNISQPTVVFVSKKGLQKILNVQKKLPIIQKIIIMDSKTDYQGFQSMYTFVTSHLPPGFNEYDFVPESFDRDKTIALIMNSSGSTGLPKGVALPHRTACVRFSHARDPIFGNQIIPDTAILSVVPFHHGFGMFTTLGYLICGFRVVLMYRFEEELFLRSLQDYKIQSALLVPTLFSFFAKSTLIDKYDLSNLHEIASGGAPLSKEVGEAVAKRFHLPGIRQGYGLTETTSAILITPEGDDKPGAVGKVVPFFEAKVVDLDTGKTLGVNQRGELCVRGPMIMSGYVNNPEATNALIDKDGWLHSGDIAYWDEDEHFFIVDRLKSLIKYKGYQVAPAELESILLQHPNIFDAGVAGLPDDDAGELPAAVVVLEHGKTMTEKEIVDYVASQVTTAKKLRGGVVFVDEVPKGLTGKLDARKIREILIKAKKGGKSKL
#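 Purified P. pyralis luciferase, 10 nM final, with Km-level 10 uM D-luciferin and 10 uM ATP in 50 mM Tris acetate pH 7.5, 10 mM Mg acetate, 0.01% Tween-20, 0.05% BSA; 6-point qHTS titration about 60 µM downward; luminescence read.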
# SMN2 splice enh = increases expression of the SMN2 splice variant; HEK293 SMN2-luciferase splicing reporter, luminescence, 30-36 h; AID 1458; 210,000 tested, 2.8% active; Potency, µM (highest dose often 46.1 µM), inactives show at the top dose activity change, positive = activation, actives largely listed as activators; further: % of control where 0% means no effect; nearly all actives have a fitted effect of over 55% in size
#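 HEK293 cells carry an SMN2 minigene-luciferase reporter in which exon 7 inclusion puts luciferase in frame. Cells were seeded at 2000 cells/well, attached for 10-12 hours, then exposed to compounds for 30-36 hours at 37C before ONE-Glo luminescence.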
# * = called active by the depositor; ? = inconclusive; . = no result given; [ ] = another dose, or the depositor's remark. This is a sample that favours compounds with a hit; in the whole collection about 7.5% have one here. The call rests on the fitted dose curve; in most records, active means well fitted curve in the direction sought with a large enough effect; inconclusive means small, poorly fitted or top-dose-only effect, or another doubt; inactive means no such curve, though single readings can be large; an effect the other way counts as inactive or inconclusive. Potency means the concentration at half of the fitted maximal effect.
SMILES,ELG1 genotoxic,NPC1 prom act,Rab9 promoter act,FLuc counter,SMN2 splice enh
CCCn1c(-c2ccc(F)cc2)nc2c(N3CCCN(Cc4ccccc4)CC3)nc(C)nc21,.,.,.,.,-27%
Nc1nccc(-c2cc(-c3ccc(Cl)cc3Cl)no2)n1,?,0.35µM*,0.32µM*,0.67µM*,.
CN(C)/C=C1\N=C(c2ccccc2)OC1=O,2%,11%,24%,-9%,8%
O=C(Nc1cccc(C(=O)O)c1)/C(=C\c1ccc2c(c1)OCO2)NC(=O)c1ccc(Br)o1,10%,?,?,21µM*,?
O=C(/C=C\c1ccccc1OC(=O)c1ccccc1F)c1cc2ccccc2o1,16µM*,?,?,2.1µM*,-117%
C/C(=N\NC(=O)COc1ccc([N+](=O)[O-])cc1)c1ccco1,0%,-1%,-3%,0%,.
O=c1c2cn[nH]c2[nH]c(=S)n1-c1ccccc1,3%,-1%,-2%,0%,-17%
c1ccc(Nc2cccc(Nc3ccccc3)n2)cc1,?,17%,?,19µM*,-22%
COc1ccc(C(=O)O)cc1S(=O)(=O)Nc1ccccc1Cc1ccccc1,0%,-7%,-1%,-2%,.
CCOc1ccc(NC(=O)c2ccc3c(SCC(=O)O)c4c(nc3c2)CCCC4)cc1,1%,0%,-3%,17µM*,5%
C/C(=N/NC(=O)c1cccs1)c1ccco1,?,28%,?,17µM*,?
O=C(CCN1C(=O)[C@@H]2Cc3ccccc3CN2C1=O)N[C@H](C(=O)O)c1ccccc1,0%,1%,-3%,1%,.
O=C(/C=C/c1ccc(Cl)cc1)c1cccnc1,14%,2%,-4%,21µM*,-8%
CN1CCc2c(sc3c2C(=O)NC(c2cccc(OC(=O)c4cccs4)c2)N3)C1 (centres undefined),19%,1%,3%,17µM*,?
O=C(CSc1nc2ccccc2o1)Nc1nncs1,5%,0%,-3%,-15%,-20%
NC(=O)[C@@H]1CCNc2c(I)cc([N+](=O)[O-])cc2C(=O)N[C@@H](CO)C(=O)N[C@@H](Cc2ccc(O)cc2)C(=O)N1,-2%,-1%,-4%,5%,-5%
O=C(/C=C/c1ccccc1)NC(=O)c1ccccc1O,?,?,?,1.7µM*,.
O=C(N/N=C1\CCc2ccccc21)c1ccc(O)cc1,4.6µM*,2.8µM*,2.8µM*,7.6µM*,18µM*
O=C(OCc1nc2ccccc2s1)c1ccc(Br)o1,14%,-5%,0%,?,19%
CC(=O)Nc1cccc(OCCCNC(=O)c2ccc(C(C)(C)C)cc2)c1,0%,14%,17%,19µM*,.
CCc1cc(C(=O)NNC(=S)NC2CCCCC2)cs1,-4%,3.5µM*,3.5µM*,-11%,.
COc1ccc(-n2nc(C(=O)NCC(=O)N3CCC(C)CC3)c3ccccc3c2=O)cc1Cl,-7%,24%,21%,1.9µM*,.
CCCn1c(NCc2ccccn2)nc2ccccc21,5%,1%,14%,-17%,13%
O=C(Nc1ccc(-c2noc(-c3ccccc3F)n2)cc1)c1cccs1,?,?,1.6µM*,?,14µM*
CCc1nc(SCC(=O)Nc2ccc(N(C)C)cc2)n[nH]1,1%,17%,29%,-5%,.
SMILES,ELG1 genotoxic,NPC1 prom act,Rab9 promoter act,FLuc counter,SMN2 splice enh
C=CCSC1=NC(=O)/C(=C/c2cccs2)S1,?,-8%,-5%,19µM*,20%
CC(=O)c1cccc(NC(=O)Nc2csc3c2CCCC3)c1,-7%,-1%,2%,17µM*,.
Oc1ccc(/C=N/Nc2nc(-c3cccnc3)nc3ccccc23)c(O)c1,-3%,-1%,4%,4.8µM*,.
COc1cccc(/C=N/NC(=O)CNC(=O)/C=C\c2ccccc2)c1O,18%,-6%,-12%,11µM*,.
COc1cc(C2NC(=O)N(C)C3=C2C(=O)N(c2ccccc2)C3)ccc1O (centres undefined),.,.,.,5%,8%
CSc1ccccc1NC(=O)C(=O)c1c[nH]c2ccccc12,12%,26%,?,15µM*,?
COc1ccc(-c2cccc(NS(=O)(=O)c3ccc([N+](=O)[O-])cc3)c2)nn1,1%,3%,3%,2%,.
CCC1Oc2ccccc2N(CC(=O)NCc2cc(OC)ccc2OC)C1=O (centres undefined),.,.,.,0%,.
CCOC(=O)Nc1ccc2c(C)cc(=O)oc2c1,18µM*,?,?,15µM*,14µM*
O=C(N[C@@H]1c2ccccc2CC[C@@H]1OCc1ccccc1)c1ccc(-c2ccccc2)cc1,6%,.,.,.,.
COc1cccc(N2CCN(C(=O)CSc3ccc(F)cc3)CC2)c1,-5%,-2%,-2%,-3%,11%
COC(=O)c1c(-c2cccnc2)csc1NC(=O)c1ccc2c(c1)OCO2,2.9µM*,2.5µM*,1.6µM*,1.3µM*,.
O=C(/C=C/c1cccs1)Nc1sc2c(c1C(=O)O)CCCC2,-3%,13%,6%,?,.
Cc1ccc(OC(=O)COc2ccccc2C)c(-n2nc3ccccc3n2)c1,?,?,?,4.8µM*,11µM*
Cc1nn(-c2ccc(Cl)c(Cl)c2)c(=O)c2ccccc12,4%,26%,19%,-19%,-4%
Cc1noc(C)c1COc1ccc(C(=O)OCC(=O)c2ccc3c(c2)OCCO3)cc1,12%,-2%,2%,-15%,-33%
O=C(O)c1ccc(NC(=O)C(c2ccccc2)c2ccccc2)cc1,0%,2%,9%,2%,.
CC[C@@H](C)C(NC(=O)OC(C)(C)C)c1cn([C@@H](CCC(=O)OC(C)(C)C)C(=O)N2CCN(C(=O)OC(C)(C)C)CC2)nn1 (some centres undefined),-7%,-1%,0%,-1%,.
CCCOc1ccc(/C=N/Nc2ccccc2[N+](=O)[O-])c(O)c1,?,?,?,0.11µM*,-95%
O=C(Cn1nc(N2CCN(c3ccccc3)CC2)ccc1=O)NCc1cccc(Cl)c1,.,.,.,-7%,.
CC(C)c1ccc(OCC(=O)Nc2ccc(S(=O)(=O)Nc3ncccn3)cc2)cc1,.,.,.,9.5µM*,3%
CC(NC(=S)NCCN1CCOCC1)C12CC3CC(CC(C3)C1)C2 (centres undefined),-1%,-4%,14%,3%,-5%
Clc1ccc(-n2ncc3c(NCC4CCCO4)ncnc32)cc1 (centres undefined),?,0.63µM*,0.45µM*,1.7µM*,5µM*
COc1ccc(C(=O)N/N=C/c2cccnc2)cc1,?,?,21%,15µM*,.
CCOc1cc(/C=N/NC(=O)c2cccnc2)ccc1O,-1%,-5%,-6%,-2%,.
O=C(CSc1ncccn1)NC1CCS(=O)(=O)C1 (centres undefined),2%,-6%,5%,6%,.
COc1ccc(C(=O)N/N=C/c2ccc(N3CCOCC3)s2)cc1OC,-1%,-3%,-7%,-13%,.
O=S(=O)(c1ccc(N=C2NN=C(c3cc(F)ccc3F)CS2)cc1)N1CCOCC1,-8%,-11%,-18%,-9%,.
O=[N+]([O-])c1ccccc1S(=O)(=O)N1CCN(c2ccccc2)CC1,2%,-1%,7%,6%,.
CCc1ccc(NC(=O)N2CCN(Cc3cc(=O)n4nc(-c5ccccc5OC)sc4n3)CC2)cc1,.,.,.,-4%,.

# Screening results as filed in PubChem.
